This is a sample that favours compounds with a hit; in the whole collection about 1.5% have one here.
Eya2 phos inh – Eya2 (human) phosphatase inhibition; recombinant Eya2, OMFP fluorescence dephosphorylation (OMFP is methylfluorescein phosphate); Potency, µM (doses to about 76.9 µM), without a hit: top-dose activity, negative = inhibition, usual class: inhibitors; actives 0.006% (n = 330,000); AID 488837; note: potency is the fitted concentration of half-maximal effect
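Eya2 protein (added as 0.2 uM solution) was preincubated with compound for 10 min at ambient temperature in 50 mM HEPES pH 7.5, 50 mM NaCl, 5 uM MgCl2, 0.05% BSA, 1 mM DTT. OMFP (added at 50 uM) then reacted 10 min; fluorescence read at 485/525 nm.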
CtBP-E1A blk – inhibitors of CtBP/E1A interaction. activity change, % (concentration not given with the values). AlphaScreen GST-E1A/His-CtBP binding, 1536-well; stronger effect = lower value. actives 0.49% (n = 340,000). AID 651724; in the data active = activity change below about -65%; inconclusive = mostly about -30% to -63%
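AlphaScreen with 125 nM GST-E1A and 125 nM His-CtBP (5X stocks) in Tris pH 8.0, 300 mM NaCl, BSA, Tween 20, TCEP. Compounds preincubated 2 h at 37 deg C, then glutathione donor/nickel acceptor beads added for 1 h at 37 deg C in dark.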
Six1-Eya2 blk – inhibitors of human Six1/Eya2 interaction. Q15475+O00167. AID 651725. actives 0.56% (n = 360,000). activity change, % (concentration not given with the values). AlphaScreen GST-Six1/His-Eya2 binding, biochemical; stronger effect = lower value; in the data active = activity change below about -65%; inconclusive = mostly about -30% to -63%
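Compounds are tested against tagged Six1 and Eya2 proteins bridged by glutathione donor and nickel acceptor beads; after a one-hour incubation at 37 °C without light, AlphaScreen emission is recorded.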
TrxR1 substrate – substrates of rat thioredoxin reductase 1; O89049; purified TrxR1 substrate turnover, NADPH consumption readout; Potency, µM (titrated, usually from 114 µM), inactives show at the highest dose activity change, negative = substrate turnover; actives 0.01% (n = 390,000); note: potency is the fitted concentration of half-maximal effect; nearly all actives have a fitted effect of over 50% in size
Target sequence (O89049 whole entry, looked up): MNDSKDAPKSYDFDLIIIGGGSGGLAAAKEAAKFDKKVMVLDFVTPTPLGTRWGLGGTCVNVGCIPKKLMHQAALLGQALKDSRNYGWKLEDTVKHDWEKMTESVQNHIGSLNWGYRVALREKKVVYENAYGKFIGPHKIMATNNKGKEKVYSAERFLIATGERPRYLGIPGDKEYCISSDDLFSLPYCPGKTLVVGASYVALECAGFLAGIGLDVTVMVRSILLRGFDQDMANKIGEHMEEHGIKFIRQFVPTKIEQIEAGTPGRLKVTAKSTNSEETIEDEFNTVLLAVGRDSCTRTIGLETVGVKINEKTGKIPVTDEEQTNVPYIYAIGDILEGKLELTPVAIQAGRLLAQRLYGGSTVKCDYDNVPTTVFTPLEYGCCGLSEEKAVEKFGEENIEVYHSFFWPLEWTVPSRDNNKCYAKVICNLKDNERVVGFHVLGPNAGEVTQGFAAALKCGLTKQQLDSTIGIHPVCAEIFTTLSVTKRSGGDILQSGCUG
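Rat TrxR1, dispensed at 90 nM, was prereduced with 400 uM NADPH (final) for 5 min at ~22 deg C, then incubated with compound 15 min before 400 uM selenite. A first-read NADPH fluorescence drop versus no-compound background flagged substrates.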
rTrxR1 inhibitor – blocks rat thioredoxin reductase 1; Potency, µM (top dose mostly 114 µM), inactives show top-dose activity change, negative = inhibition, usual class: inhibitors; actives 1% (n = 390,000); O89049; recombinant rTrxR1, NADPH fluorescence consumption, selenite substrate; note: potency is the fitted concentration of half-maximal effect; nearly all actives have a fitted effect of over 65% in size
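Rat TrxR1 (90 nM in the dispensed reagent) was pre-reduced with 400 uM NADPH for 5 min at room temperature, then incubated with compound for 15 min. After 400 uM selenite was added, NADPH fluorescence (Ex 340/Em 450 nm) was followed for 8 min.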
GALK inhibitor – blocks human galactokinase activity | Purified GALK, Kinase-Glo residual ATP luminescence | Potency, µM (top dose mostly 57.5 µM), for inactives: top-dose activity change, negative = inhibition, most hits filed as inhibitors | actives 0.007% (n = 270,000) | AID 1868; note: potency is the fitted concentration of half-maximal effect
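Compounds were pin-transferred into ATP buffer (35 uM final), then GALK plus galactose (5 nM, 100 uM final) was added. After 1 h at room temperature, Kinase-Glo Plus was added and luminescence read after 10 min.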
Numbers without * were called inactive; ? = inconclusive; . = not tested or not shown; ! = a repeat was not active; [ ] = another dose, or the depositor's remark. Unless noted, calls come from the whole dose curve; as a rule, active = well fitted curve in the direction sought with a large enough effect; inconclusive = small, poorly fitted or top-dose-only effect, or another doubt; inactive = no such curve, though single readings can be large; an effect the other way counts as inactive or inconclusive. % is set by controls: 0 for no effect and ±100 for the full control effect.

SMILES	Eya2 phos inh	CtBP-E1A blk	Six1-Eya2 blk	TrxR1 substrate	rTrxR1 inhibitor	GALK inhibitor
N#CC1(c2ccccc2)CCN(C2CC(=O)N(c3ccc4c(c3)OCO4)C2=O)CC1 (centres undefined)	-7%	.	0	5%	71µM*	-1%
Cn1c(=O)c2c(nc(N/N=C/c3c(O)n(-c4ccccc4)c(=S)[nH]c3=O)n2C)n(C)c1=O	7%	-84*	-84*	-6%	?	2%
O=C1NC(=O)N(c2ccccc2)C(=O)/C1=C\c1ccc([N+](=O)[O-])s1	3%	-28	?	-19%	56µM*	.
CNCCc1ccc(OC)c(OC)c1	5%	0	3	6%[57.1 µM]	20µM*	3%
CC(=O)c1cccc(NC(=O)c2noc3c2CSc2ccccc2-3)c1	.	.	.	6%	?	.
CN(C)c1ccc(C=C2C(=O)NC(=O)NC2=O)cc1[N+](=O)[O-]	3%	.	3	1%[57.1 µM]	?	-1%
CCN1C(=O)C(=C2C=C(C)OC(C)=C2)C(=O)N(CC)C1=S	1%	5	5	6%	16%	-1%
CCOC(=O)c1cc(C)sc1/N=C/C1C(=O)NC(=S)NC1=O	2%	11	?	-5%[57.1 µM]	0.71µM*	13%
COc1ccc(N2C(=O)NC(=O)/C(=C\c3ccccc3[N+](=O)[O-])C2=O)cc1	0%	11	-2	-6%	10µM*	5%
CN(C)[C@@H]1C(=O)C(C(N)=O)=C(O)[C@@]2(O)C(=O)C3=C(O)c4c(O)cccc4[C@@](C)(O)C3[C@H](O)C12 (some centres undefined)	21%	-67*	-9	3%	32µM*!	.
CCOc1ccc(N2C(=O)NC(=O)/C(=C\c3ccccc3[N+](=O)[O-])C2=O)cc1	2%	.	-2	1%	8.9µM*	1%
O=C1NC(=O)N(CCC2=CCCCC2)C(=O)/C1=C/c1ccc(O)cc1	0%	.	1	-6%	?	-2%
CN1C(=O)NC(=O)/C(=C/c2ccc([N+](=O)[O-])s2)C1=O	8%	?	?	-5%	?	-2%
NCC(=O)c1cccc([N+](=O)[O-])c1	.	.	.	4%	-10%	.
Cc1cc(/C=C2\C(=O)NC(=S)N(C)C2=O)c(C)n1C1CCCCC1	-6%	22	-16	-2%	?	0%
CCN1C(=O)C(=Cc2ccc(C)s2)C(=O)N(CC)C1=S	4%	1	-10	-4%	14µM*	.
CN(C)c1ccc(C=C(C#N)C#N)cc1	3%	0	6	-8%	7%[57.1 µM]	-1%
O=c1[nH]c(=O)n(-c2cccc3ccccc23)c(O)c1C=NCCCn1ccnc1	34%	1	2	-2%	-1%	0%

Compound activity: PubChem, National Center for Advancing Translational Sciences (NCATS)
